# The supplement of paper PMC8728848
# Only a selection was taken, and the strongest signals are over-represented in it overall.
# Legend:
# Assay in all cases: glycan array binding signal (z-score within array); higher = stronger binding
# Conditions in all cases: glycan notation: IUPAC condensed, linker removed
# [1] = target: Fuc(a1-2)Gal(b1-3)GalNAc(b1-3)Gal(a1-4)Gal(b1-4)Glc
# In short: (§1)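 Columns mapping to the same glycan were averaged after glycan names were converted to IUPAC-condensed notation. The data come from 3228 arrays in the Consortium for Functional Glycomics database, limited to those with an available protein sequence. Binding is reported as a within-array Z-score averaged across arrays of one protein sequence and across linkers.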
# [2] = target: Fuc(a1-2)Gal(b1-4)[Fuc(a1-3)]GlcNAc
# In short: as §1
# [3] = target: Fuc(a1-2)[Gal(a1-3)]Gal(b1-3)GlcNAc(b1-6)GalNAc
# In short: as §1
# [4] = target: Fuc(a1-2)[GalNAc(a1-3)]Gal(b1-4)GlcNAc(b1-3)Gal(b1-4)GlcNAc
# In short: as §1
# [5] = target: Fuc(a1-2)[GalNAc(a1-4)]Gal(b1-4)GlcNAc
# In short: as §1
# [6] = target: Fuc(a1-2)[GalNAc(b1-3)]Gal
# In short: as §1
# [7] = target: Fuc(a1-3)[Gal(b1-4)]GlcNAc(b1-2)Man(a1-3)[Fuc(a1-3)[Gal(b1-4)]GlcNAc(b1-2)Man(a1-6)]Man(b1-4)GlcNAc(b1-4)GlcNAc
# In short: as §1
# [8] = target: Gal(a1-3)Gal(b1-3)GlcNAc(b1-3)GalNAc
# In short: as §1
# [9] = target: Gal(a1-3)Gal(b1-3)GlcNAc(b1-6)GalNAc
# In short: as §1
# [10] = target: Gal(a1-3)Gal(b1-4)GlcNAc(b1-6)GalNAc
# In short: as §1
# [11] = target: Gal(b1-3)GlcNAc(b1-6)GalNAc
# In short: as §1
# [12] = target: Gal(b1-3)GlcNAc6S
# In short: as §1
# [13] = target: Gal(b1-3)[Neu5Ac(a2-6)]GlcNAc(b1-4)Gal(b1-4)Glc
# In short: as §1
# [14] = target: Gal(b1-4)GlcNAc(b1-3)Gal(b1-4)GlcNAc
# In short: as §1
# [15] = target: Gal(b1-4)GlcNAc(b1-3)Gal(b1-4)GlcNAc(b1-3)Gal(b1-4)GlcNAc(b1-3)Gal(b1-4)GlcNAc(b1-2)[Gal(b1-4)GlcNAc(b1-3)Gal(b1-4)GlcNAc(b1-3)Gal(b1-4)GlcNAc(b1-3)Gal(b1-4)GlcNAc(b1-6)]Man(a1-6)[Gal(b1-4)GlcNAc(b1-3)Gal(b1-4)GlcNAc(b1-3)Gal(b1-4)GlcNAc(b1-3)Gal(b1-4)GlcNAc(b1-2)Man(a1-3)]Man(b1-4)GlcNAc(b1-4)[Fuc(a1-6)]GlcNAc
# In short: as §1
# [16] = target: Gal6P(b1-4)GlcNAc
# In short: as §1
# [17] = target: Gal6S(b1-4)GlcNAc
# In short: as §1
# [18] = target: GalNAc(b1-3)Gal(a1-4)Gal(b1-4)GlcNAc
# In short: as §1
# [19] = target: GalNAc(b1-3)Gal(a1-4)Gal(b1-4)GlcNAc(b1-3)Gal(b1-4)Glc
# In short: as §1
# [20] = target: GalNAc(b1-4)GlcNAc(b1-3)GalNAc(b1-4)GlcNAc
# In short: as §1
# [21] = target: GalNAc3S(b1-4)[Fuc(a1-3)]GlcNAc
# In short: as §1
# [22] = target: Glc(b1-4)Glc
# In short: as §1
# [23] = target: GlcNAc(a1-4)Gal(b1-4)GlcNAc
# In short: as §1
# [24] = target: GlcNAc(b1-3)Gal(b1-4)GlcNAc(b1-3)Gal(b1-4)GlcNAc(b1-3)Gal(b1-4)GlcNAc(b1-2)Man(a1-3)[GlcNAc(b1-3)Gal(b1-4)GlcNAc(b1-3)Gal(b1-4)GlcNAc(b1-3)Gal(b1-4)GlcNAc(b1-2)Man(a1-6)]Man(b1-4)GlcNAc(b1-4)GlcNAc
# In short: as §1
# [25] = target: GlcNAc(b1-3)GalNAc
# In short: as §1
# [26] = target: GlcNAc(b1-4)GlcNAc(b1-4)GlcNAc(b1-4)GlcNAc(b1-4)GlcNAc(b1-4)GlcNAc
# In short: as §1
# [27] = target: GlcNAc(b1-6)GalNAc
# In short: as §1
# [28] = target: Man(a1-3)[Man(a1-6)]Man(a1-6)[Man(a1-2)Man(a1-3)]Man(b1-4)GlcNAc(b1-4)GlcNAc
# In short: as §1
# [29] = target: Man(a1-3)[Man(a1-6)]Man(b1-4)GlcNAc(b1-4)GlcNAc
# In short: as §1
# [30] = target: Man(a1-3)[Man(a1-6)]Man(b1-4)GlcNAc(b1-4)[Fuc(a1-6)]GlcNAc
# In short: as §1
# [31] = target: Man(b1-4)GlcNAc
# In short: as §1
# [32] = target: Neu5Ac(a2-3)Gal(b1-3)GalNAc(b1-4)[Neu5Ac(a2-3)]Gal(b1-4)Glc
# In short: as §1
# [33] = target: Neu5Ac(a2-3)Gal(b1-3)GlcNAc(b1-6)GalNAc
# In short: as §1
# [34] = target: Neu5Ac(a2-3)Gal(b1-4)GlcNAc(b1-2)Man(a1-3)[Neu5Ac(a2-6)Gal(b1-4)GlcNAc(b1-2)Man(a1-6)]Man(b1-4)GlcNAc(b1-4)GlcNAc
# In short: as §1
# [35] = target: Neu5Ac(a2-3)Gal(b1-4)GlcNAc(b1-3)Gal
# In short: as §1
# [36] = target: Neu5Ac(a2-3)Gal(b1-4)GlcNAc(b1-6)GalNAc
# In short: as §1
# [37] = target: Neu5Ac(a2-3)Gal6S(b1-4)GlcNAc
# In short: as §1
# [38] = target: Neu5Ac(a2-6)Gal(b1-4)GlcNAc(b1-2)Man(a1-6)[Gal(b1-4)GlcNAc(b1-2)Man(a1-3)]Man(b1-4)GlcNAc(b1-4)GlcNAc
# In short: as §1
# [39] = target: Neu5Ac(a2-6)GalNAc(b1-4)GlcNAc6S
# In short: as §1
# [40] = target: Neu5Ac(a2-8)Neu5Ac(a2-3)Gal(b1-3)GalNAc(b1-4)[Neu5Ac(a2-8)Neu5Ac(a2-3)]Gal(b1-4)Glc
# In short: as §1
# [41] = target: Neu5Ac(a2-8)Neu5Ac(a2-8)Neu5Ac(a2-8)Neu5Ac(a2-3)[GalNAc(b1-4)]Gal(b1-4)Glc
# In short: as §1
# [42] = target: Neu5Gc(a2-3)Gal(b1-4)Glc
# In short: as §1
binder,measurement,setting,value
DC-ASGPR S+GEE (Homo sapiens) (protein) MTRTYENFQYLENKVKVQGFKNGPLPLQSLLQRLRSGPCHLLLSLGLGLLLLVIICVVGFQNSKFQRDLVTLRTDFSNFTSNTVAEIQALTSQGSSLEETIASLKAEVEGFKQERQAVHSEMLLRVQQLVQDLKKLTCQVATINNNGEEASTEGTCCPVNWVEHQDSCYWFSHSGMSWAEAEKYCQLKNAHLVVINSREEQNFVQKYLGSAYTWMGLSDPEGAWKWVDGTDYATGFQNWKPGQPDDWQGHGLGGGEDCAHFHPDGRWNDDVCQRPYHWVCEAGLGQTSQESH,glycan array binding signal (z-score),[1],0.011
same,glycan array binding signal (z-score),[2],-0.28
same,glycan array binding signal (z-score),[3],3.42
same,glycan array binding signal (z-score),[4],0.807
same,glycan array binding signal (z-score),[5],3.75
same,glycan array binding signal (z-score),[6],4
same,glycan array binding signal (z-score),[7],-0.015
same,glycan array binding signal (z-score),[8],-0.224
same,glycan array binding signal (z-score),[9],4.91
same,glycan array binding signal (z-score),[10],3.92
same,glycan array binding signal (z-score),[11],3.77
same,glycan array binding signal (z-score),[12],-0.332
same,glycan array binding signal (z-score),[13],-0.315
same,glycan array binding signal (z-score),[14],-0.268
same,glycan array binding signal (z-score),[15],-0.145
same,glycan array binding signal (z-score),[16],-0.321
same,glycan array binding signal (z-score),[17],-0.262
same,glycan array binding signal (z-score),[18],4.67
same,glycan array binding signal (z-score),[19],4.39
same,glycan array binding signal (z-score),[20],3.84
same,glycan array binding signal (z-score),[21],-0.27
same,glycan array binding signal (z-score),[22],-0.376
same,glycan array binding signal (z-score),[23],-0.318
same,glycan array binding signal (z-score),[24],-0.276
same,glycan array binding signal (z-score),[25],-0.312
same,glycan array binding signal (z-score),[26],-0.22
same,glycan array binding signal (z-score),[27],3.74
same,glycan array binding signal (z-score),[28],-0.252
same,glycan array binding signal (z-score),[29],-0.021
same,glycan array binding signal (z-score),[30],-0.295
same,glycan array binding signal (z-score),[31],-0.339
same,glycan array binding signal (z-score),[32],-0.329
same,glycan array binding signal (z-score),[33],4.84
same,glycan array binding signal (z-score),[34],-0.297
same,glycan array binding signal (z-score),[35],-0.325
same,glycan array binding signal (z-score),[36],4.38
same,glycan array binding signal (z-score),[37],-0.32
same,glycan array binding signal (z-score),[38],-0.355
same,glycan array binding signal (z-score),[39],0.608
same,glycan array binding signal (z-score),[40],-0.342
same,glycan array binding signal (z-score),[41],1.61
same,glycan array binding signal (z-score),[42],-0.351
